Experimental findings from PubChem BioAssay (Tox21) are described below.

Records with an inconclusive call do not appear. Where a call stands in place of a potency, no number is given. Activity calls are given as the source filed them. Calls follow the shape of the dose curve; as a rule, active = well fitted cell-killing curve with a large enough effect in the repeat runs; inconclusive = weak or mixed curves, or effect the other way; inactive = no such curve, though single readings can be large or run the other way.
Potency is read from the fitted curve at half-maximal effect.

A short description of the assay: qHTS assay for identifying genotoxic compounds that show differential cytotoxicity against isogenic chicken DT40 cell lines with known DNA damage response pathways - Rev3 mutant cell line (AID 743014). Also: nearly all actives have a fitted effect of over 55% in size. The following applies: chicken DT40 Rev3-/- viability, CellTiter-Glo, 40 h; series mostly up to 68.4 µM.
Turning to `C=C1c2c(Cl)ccc(O)c2C(O)=C2C(=O)[C@]3(O)C(O)=C(C(N)=O)C(=O)[C@@H](N(C)C)[C@@H]3[C@@H](O)[C@H]12`, the Potency result was “inactive”.

For `CN1CCc2c(c3ccccc3n2Cc2ccccc2)C1`, the Potency result is “inactive”.

Regarding `CC(=O)OCC(=O)[C@@]12OC3(CCCC3)O[C@@H]1C[C@H]1[C@@H]3CCC4=CC(=O)C=C[C@]4(C)[C@@]3(F)[C@@H](O)C[C@@]12C`, the Potency result was “inactive”.

`CCCCCCCCCCCCCCCCCCOP(=O)([O-])OC1CC[N+](C)(C)CC1`: the Potency result was “inactive”.

Consider `CC(C)CN(C[C@@H](O)[C@H](Cc1ccccc1)NC(=O)O[C@H]1CO[C@H]2OCC[C@H]21)S(=O)(=O)c1ccc(N)cc1`, for which the Potency entry was “inactive”.

On to `CCOC(=O)[C@H](CS)NCCN[C@@H](CS)C(=O)OCC`, for which the Potency result was “inactive”.

As to `CC#CCC(C)[C@H](O)/C=C/[C@@H]1[C@H]2C/C(=C/CCCC(=O)O)C[C@H]2C[C@H]1O` (stereo not given in full), the Potency result is “inactive”.

On to `CC(C)(C)NC(=O)[C@H]1CC[C@H]2[C@@H]3CC=C4C=C(C(=O)O)CC[C@]4(C)[C@H]3CC[C@]12C`, for which the Potency entry was “inactive”.

As to `COc1ccc(C(=O)Nc2ccccc2CCC2CCCCN2C)cc1` (stereo not given), the Potency result was “inactive”.

Take `CS(=O)(=O)c1ccc(C2=C(c3ccccc3)C(=O)OC2)cc1`: the Potency result is “inactive”.

As for `CC(C)(C)NCC(O)CSc1nc(-c2ccc(C(N)=O)s2)cs1` (stereo not given), the Potency result is “inactive”.

For the molecule `C#C[C@]1(O)CC[C@H]2[C@@H]3CCC4=C(CCC(=O)C4)[C@H]3CC[C@@]21C`, the Potency entry was “inactive”.

Turning to `CCCCCCCCCCCCCCCCCC[N+](C)(C)CCC[Si](OC)(OC)OC`, the Potency is 18.8 µM (active).

Turning to `CCCCC(C)(O)C/C=C/[C@H]1[C@H](O)CC(=O)[C@@H]1CCCCCCC(=O)OC` (stereo not given in full), the Potency is 1.68 µM (active).

Take `CCC(=O)OCC(=O)[C@@]1(OC(=O)CC)[C@H](C)C[C@H]2[C@H]3[C@H]([C@@H](O)C[C@@]21C)[C@@]1(C)C=CC(=O)C=C1C[C@H]3Cl`: the Potency result is “inactive”.

As for `C[N+]1(C)[C@@H]2CC(OC(=O)C(O)(c3cccs3)c3cccs3)C[C@H]1[C@@H]1O[C@@H]12` (stereo not given in full), the Potency result is “inactive”.

For `CC(C)NCC(O)COc1ccccc1-n1cccc1` (stereo not given), the Potency entry is “inactive”.

For `CCN(CC)c1ccc(N=Nc2ccc(S(=O)(=O)N(C)C)cc2)c(S(=O)(=O)NCC[n+]2ccccc2)c1`, the Potency entry was “inactive”.

As for `CC(NNC(=O)c1ccccc1)c1ccccc1` (stereo not given), the Potency entry was “inactive”.

As for `CCCCC[C@H](O)/C=C/[C@H]1[C@H](O)CC(=O)[C@@H]1CCCCCCC(=O)O`, the Potency entry was “inactive”.

As for `COc1ccc2c(=O)c(C)c(-c3ccccc3)oc2c1CN(C)C`, the Potency result is “inactive”.

Consider `CC1(C)[C@@H]2CC[C@@]1(C)[C@H](OC(=O)CSC#N)C2`, for which the Potency entry was “inactive”.

Consider `Cc1cccc(C)c1N(CCCc1cccnc1)C(=O)C(C)N` (stereo not given), for which the Potency result is “inactive”.

In the case of `Cn1c(=O)c2c(ncn2CCOC(=O)C(C)(C)Oc2ccc(Cl)cc2)n(C)c1=O`, the Potency entry was “inactive”.

For the molecule `[O]=[Bi][O]C(=O)[O][Bi]=[O]`, the Potency result was “inactive”.

In the case of `O=S(=O)(O)c1cc(O)c2c(N=Nc3ccc(Nc4ccccc4)c4c(S(=O)(=O)O)cccc34)cc(S(=O)(=O)O)cc2c1`, the Potency is 11.9 µM (active).

For `Cc1cc(Nc2ccccc2C(=O)O)ccc1Cl`, the Potency was 29.8 µM (active).

In the case of `CN1C(=O)CN2CCc3ccccc3C2c2cc(Cl)ccc21` (stereo not given), the Potency entry is “inactive”.

Take `CN1CCN2c3ncccc3Cc3ccccc3C2C1` (stereo not given): the Potency result was “inactive”.

Take `CC1(C)C(\C=C/C=C\C=C/C=C2/N(CCCCS(=O)(=O)O)c3ccc4ccccc4c3C2(C)C)=[N+](CCCCS(=O)(=O)[O-])c2ccc3ccccc3c21`: the Potency was 26.6 µM (active).
